Test results from PubChem BioAssay (NCI).
About 79,000 compounds went through this panel and 15% of them were active in at least one assay; those are over-represented in the sample as a whole. Activity calls are given as the source filed them. Cut-off read from the data, not from the text of the source: active = growth inhibition above about 70%; inactive = the rest.

How the values were obtained:
[1] = NCI Yeast Anticancer Drug Screen. Data for the wt1 strain (AID 149);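 note: 0% = growth of vehicle-treated wt1 cultures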; conditions: S. cerevisiae wt1 strain (SPY 50644) growth inhibition, hits give high values
Method in brief: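 Yeast wt1 strain exposed to compounds; growth inhibition measured relative to vehicle-treated controls.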

[2] = NCI Yeast Anticancer Drug Screen. Data for the rad50EPP+ strain (AID 151);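 note: 0% = growth of vehicle-treated control cultures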; conditions: S. cerevisiae rad50 mutant strain, hits give high values
Method in brief: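 Read-out is yeast growth inhibition relative to vehicle; cells used were the rad50EPP+ strain.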

[3] = NCI Yeast Anticancer Drug Screen. Data for the mgt1 strain (AID 153); conditions: S. cerevisiae mgt1 mutant growth inhibition, hits give high values
Method in brief: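 Measured: inhibition of mgt1 yeast growth by compound, normalized to vehicle-treated cultures.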

[4] = NCI Yeast Anticancer Drug Screen. Data for the rad50 strain (AID 155);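 note: 0% = growth of vehicle-only cultures of the same strain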; conditions: S. cerevisiae rad50 strain growth inhibition, hits give high values
Method in brief: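 Yeast carrying a defined DNA repair defect were exposed to test compounds, and growth was compared with vehicle-treated controls to give percent inhibition.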

[5] = NCI Yeast Anticancer Drug Screen. Data for the mec2-1 strain (AID 157); conditions: S. cerevisiae mec2-1 strain, hits give high values
Method in brief: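 Using mec2-1 yeast: add compound, measure growth, express inhibition versus vehicle-treated cultures.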

[6] = NCI Yeast Anticancer Drug Screen. Data for the rad14 strain (AID 159);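 note: 0% = growth of vehicle-treated control cultures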; conditions: S. cerevisiae rad14 strain growth inhibition, hits give high values
Method in brief: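 Yeast cells carrying a defined DNA-repair defect were exposed to compounds, and growth inhibition was calculated relative to vehicle-treated control cultures.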

[7] = NCI Yeast Anticancer Drug Screen. Data for the sgs1 mgt1 strain (AID 161);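 note: 0% = growth of cultures given vehicle only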; conditions: S. cerevisiae sgs1 mgt1 strain, hits give high values
Method in brief: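 Yeast cells carrying a defined DNA-repair defect were exposed to test compounds. Growth inhibition was measured relative to vehicle-treated controls.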

[8] = NCI Yeast Anticancer Drug Screen. Data for the CLN2oe strain (AID 163);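 note: 0% = growth of vehicle-only control cultures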; conditions: S. cerevisiae CLN2oe strain, hits give high values
Method in brief: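 Whole-cell yeast growth assay. A strain engineered for altered cell-cycle control received compound, and inhibition relative to vehicle-treated cultures was recorded.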

[9] = NCI Yeast Anticancer Drug Screen. Data for the cln2 rad14 strain (AID 165);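 note: 0% = growth equal to vehicle treated cultures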; conditions: S. cerevisiae cln2 rad14 strain, hits give high values
Method in brief: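 Yeast strain cln2 rad14, bearing defects in cell cycle control and DNA repair, serves as the test system; values reflect growth inhibition compared with vehicle.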

[10] = NCI Yeast Anticancer Drug Screen. Data for the bub3 strain (AID 167); conditions: S. cerevisiae bub3 mutant strain, hits give high values
Method in brief: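 Compounds were applied to a genetically altered yeast strain carrying a cell-cycle control defect. Growth inhibition was scored against vehicle-treated controls.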

[11] = NCI Yeast Anticancer Drug Screen. Data for the wt2 strain (AID 169);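 note: 0% = growth of vehicle-treated yeast cultures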; conditions: S. cerevisiae wt2 strain growth inhibition, hits give high values
Method in brief: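 Treated yeast vs. vehicle-treated yeast: growth inhibition determined.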

[12] = NCI Yeast Anticancer Drug Screen. Data for the mlh1 strain (AID 171);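 note: 0% = growth of vehicle-treated control cultures of the same strain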; conditions: S. cerevisiae mlh1 strain growth inhibition, hits give high values
Method in brief: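 A yeast strain with a defined genetic lesion serves as the test organism. Cultures receive compound or vehicle, and growth is measured.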

[13] = NCI Yeast Anticancer Drug Screen. Data for the sgs1 strain (AID 173);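 note: 0% = growth of vehicle-only control cultures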; conditions: S. cerevisiae sgs1 mutant, hits give high values
Method in brief: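 A genetically defined yeast mutant is incubated with the test compound, and its growth is compared to that of the same strain given vehicle.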

[14] = NCI Yeast Anticancer Drug Screen. Data for the mlh1 rad18 strain (AID 175); conditions: S. cerevisiae mlh1 rad18 strain growth inhibition, hits give high values
Method in brief: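 Steps: expose repair-defective yeast to compound; measure growth; express inhibition against vehicle-treated controls.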

[15] = NCI Yeast Anticancer Drug Screen. Data for the rad18 strain (AID 177); conditions: S. cerevisiae rad18 mutant growth inhibition, hits give high values
Method in brief: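 Measured value is growth inhibition of a yeast strain bearing a DNA repair alteration, referenced to vehicle-treated cells.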

[16] = at 5.0 µM (retest, dose inferred, filed as 0.5)
[17] = at 50.0 µM (retest, dose inferred, filed as 5.0)

Measured: growth inhibition

Cc1ccc(C(C)C)c(C(=C2C=CC(=[N+](C)C)C=C2)c2c(C(C)C)ccc(C)c2O)c1O
inactive: [1]; at 1.2 µM 1% | [1]; at 3.7 µM -2% | [2]; at 1.2 µM -1% | [2]; at 3.7 µM 1% | [2]; at 11.0 µM -1% | [2]; at 33.0 µM -3% | [2]; at 100.0 µM -8% | [3]; at 1.2 µM -2% | [3]; at 3.7 µM 0% | [4]; at 1.2 µM 4% | [4]; at 3.7 µM 16% | [5]; at 1.2 µM -1% | [5]; at 3.7 µM 16% | [5]; [16] 53% | [6]; at 1.2 µM 1% | [6]; at 3.7 µM 19% | [7]; [16] 66% | [8]; at 1.2 µM 2% | [8]; at 3.7 µM 26% | [9]; [16] 51% | [10]; at 1.2 µM 3% | [10]; at 3.7 µM 8% | [10]; [16] 35% | [11]; at 1.2 µM 1% | [11]; at 3.7 µM -1% | [12]; at 1.2 µM 0% | [12]; at 3.7 µM 8% | [13]; at 1.2 µM 0% | [13]; at 3.7 µM 14% | [14]; [16] 63% | [15]; at 1.2 µM -2% | [15]; at 3.7 µM 25%
active: [1]; at 11.0 µM 98% | [1]; at 33.0 µM 95% | [1]; at 100.0 µM 86% | [3]; at 11.0 µM 98% | [3]; at 33.0 µM 94% | [3]; at 100.0 µM 85% | [4]; [16] 84% | [4]; at 11.0 µM 97% | [4]; at 33.0 µM 93% | [4]; [17] 93% | [4]; at 50.0 µM 96.7% | [4]; at 100.0 µM 81% | [5]; at 11.0 µM 98% | [5]; at 33.0 µM 96% | [5]; [17] 96% | [5]; at 50.0 µM 97.5% | [5]; at 100.0 µM 88% | [6]; at 11.0 µM 98% | [6]; at 33.0 µM 94% | [6]; at 100.0 µM 85% | [7]; [17] 96% | [7]; at 50.0 µM 97.3% | [8]; at 11.0 µM 97% | [8]; at 33.0 µM 93% | [8]; at 100.0 µM 75% | [9]; [17] 94% | [9]; at 50.0 µM 95.2% | [10]; at 11.0 µM 97% | [10]; at 33.0 µM 93% | [10]; [17] 97% | [10]; at 50.0 µM 95.3% | [10]; at 100.0 µM 81% | [11]; at 11.0 µM 97% | [11]; at 33.0 µM 94% | [11]; at 100.0 µM 83% | [12]; at 11.0 µM 97% | [12]; at 33.0 µM 96% | [12]; at 100.0 µM 84% | [13]; at 11.0 µM 97% | [13]; at 33.0 µM 94% | [13]; at 100.0 µM 82% | [14]; [17] 94% | [14]; at 50.0 µM 96.9% | [15]; at 11.0 µM 98% | [15]; at 33.0 µM 95% | [15]; at 100.0 µM 80%

O=C(Nn1c(-c2ccccc2)nc2ccccc2c1=O)c1ccc(Cl)cc1
inactive: [1]; at 1.2 µM 23% | [1]; at 3.7 µM 15% | [1]; at 11.0 µM 17% | [1]; at 33.0 µM 54% | [2]; at 1.2 µM -1% | [2]; at 3.7 µM -11% | [2]; at 11.0 µM -2% | [2]; at 33.0 µM 16% | [2]; at 100.0 µM 27% | [3]; at 1.2 µM -4% | [3]; at 3.7 µM -19% | [3]; at 11.0 µM -17% | [3]; at 33.0 µM 50% | [4]; at 1.2 µM 26% | [4]; at 3.7 µM 9% | [4]; [16] -24% | [4]; at 11.0 µM 31% | [4]; [17] 68% | [4]; at 50.0 µM 66.5% | [5]; at 1.2 µM -15% | [5]; at 3.7 µM -24% | [5]; [16] -3% | [5]; at 11.0 µM -1% | [5]; at 33.0 µM 28% | [5]; [17] 9% | [5]; at 50.0 µM 36.4% | [6]; at 1.2 µM -11% | [6]; at 3.7 µM -5% | [6]; at 11.0 µM -15% | [7]; [16] 0% | [7]; [17] 24% | [7]; at 50.0 µM 56.5% | [8]; at 1.2 µM 12% | [8]; at 3.7 µM -8% | [8]; at 11.0 µM -23% | [8]; at 33.0 µM 12% | [9]; [16] -20% | [9]; [17] 16% | [9]; at 50.0 µM 49.5% | [10]; at 1.2 µM 43% | [10]; at 3.7 µM 52% | [10]; [16] -19% | [10]; [17] 68% | [10]; at 50.0 µM 68.7% | [11]; at 1.2 µM 5% | [11]; at 3.7 µM 6% | [11]; at 11.0 µM 5% | [11]; at 33.0 µM 51% | [12]; at 1.2 µM 5% | [12]; at 3.7 µM 1% | [12]; at 11.0 µM 26% | [12]; at 33.0 µM 69% | [13]; at 1.2 µM 23% | [13]; at 3.7 µM 19% | [13]; at 11.0 µM 33% | [14]; [16] -46% | [14]; [17] 68% | [15]; at 1.2 µM -2% | [15]; at 3.7 µM -2% | [15]; at 11.0 µM 13%
active: [1]; at 100.0 µM 96% | [3]; at 100.0 µM 94% | [4]; at 33.0 µM 70% | [4]; at 100.0 µM 95% | [5]; at 100.0 µM 93% | [6]; at 33.0 µM 76% | [6]; at 100.0 µM 91% | [8]; at 100.0 µM 94% | [10]; at 11.0 µM 72% | [10]; at 33.0 µM 93% | [10]; at 100.0 µM 95% | [11]; at 100.0 µM 95% | [12]; at 100.0 µM 95% | [13]; at 33.0 µM 78% | [13]; at 100.0 µM 96% | [14]; at 50.0 µM 71.9% | [15]; at 33.0 µM 70% | [15]; at 100.0 µM 95%
